# Test results reported in PubChem BioAssay (Tox21).
# Unmarked numbers belong to inactive results. Calls of active or inactive are those of the source. Calls come from the whole dose curve; as a rule, active = well fitted curve in the direction sought with a large enough effect in the repeat runs; inconclusive = weak or mixed curves; inactive = flat fitted curve, though single readings scatter.
# Experiment: qHTS assay to test for compound auto fluorescence at 590 nm (red) in HepG2 cell free culture (AID 720684)
# Details: cell-free medium autofluorescence, red 540/590 nm; series mostly up to 91.3 µM; fluorescence, % of Rose Bengal: at the top concentration
# Method in brief: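 Plate contents were MEM with 10% FBS plus test compound or DMSO, no cells. Fluorescence was recorded with 540 nm excitation and 590 nm emission.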
# % is set by controls: 0 for no effect and ±100 for the full control effect.
SMILES,"fluorescence, % of Rose Bengal",outcome
CSC(=O)c1c(C(F)F)nc(C(F)(F)F)c(C(=O)SC)c1CC(C)C,0.0184%,–
CCOP(=O)(OCC)Oc1cc(C)nc(C(C)C)n1,-0.146%,–
CCOP(=O)(Sc1ccccc1)Sc1ccccc1,-0.181%,–
CCC1COC(Cn2cncn2)(c2ccc(Cl)cc2Cl)O1 (configuration not stated),-0.138%,–
Clc1ccc(C(Cl)(Cl)Cl)cc1Cl,0.227%,–
Nc1nc(N)nc(Cl)n1,-0.032%,–
ClCBr,-0.274% [at 95.7 µM],–
CC(Cc1ccc2c(c1)OCO2)NO (configuration not stated),0.11% [at 95.7 µM],–
C[C@H]1[C@H](c2ccc(Cl)cc2)SC(=O)N1C(=O)NC1CCCCC1,-0.142%,–
CCOP(=O)(OCC)Oc1nc(Cl)c(Cl)cc1Cl,-0.0347%,–
C[N+]1(C)[C@@H]2CC[C@H]1CC(OC(=O)C(CO)c1ccccc1)C2 (some centres not stated),–,inactive
CCOP(=S)(NC(C)C)Oc1ccccc1C(=O)OC(C)C (configuration not stated),-0.0026%,–
O=S1(=O)OCC2C(CO1)C1(Cl)C(Cl)=C(Cl)C2(Cl)C1(Cl)Cl (configuration not stated),-0.0493%,–
O=C(O)CCCCCCNC1c2ccccc2CCc2ccccc21,-0.0349% [at 46 µM],–
Cc1cnc2c(C(=O)O)c(Cl)ccc2c1,-0.0933%,–
C#CCO,-0.32%,–
CCCCCCCc1ccc(O)cc1,-0.206%,–
S=C=NCCc1ccccc1,0.0384%,–
CC1=C2C[C@H]3[C@@H](CC=C4C[C@@H](O)CC[C@@]43C)[C@@H]2CC[C@]12O[C@@H]1C[C@H](C)CN[C@H]1[C@H]2C,0.0291% [at 46 µM],–
FC(F)C(F)(F)OCC(Cn1cncn1)c1ccc(Cl)cc1Cl (configuration not stated),-0.134%,–
CCCCN(CCCC)C(=S)[S-].CCCCN(CCCC)C(=S)[S-].[Ni+2],0.246% [at 46 µM],–
COC(=O)/C=C(\C)OP(=O)(OC)OC,0.0646%,–
